Screening data as filed in PubChem.
A selection: hits, their analogues and other compounds. The true share with any hit is near 2.7%.
EWS-Fli block – EWS/Fli-driven NR0B1 reporter inhibitors, primary screen, A673 cells, NR0B1 luciferase, luminescence, MLPCN library; viability-normalised; inhibition, % at 12.6 µM; 350,000 compounds, 0.67% hits; AID 651661, 2012;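 active = mean inhibition of at least 50% after viability correction, with every replicate also passing that limit; inconclusive = mean reaches 50% but only one of two replicates passes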;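 note: firefly luciferase signal divided by Alamar Blue viability fluorescence both relative to DMSO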
PAX8 reporter – inhibitors of PAX8-driven TPO luciferase reporter, primary screen, RMG-I cells, single concentration; 360,000 compounds, 1.2% hits; SteadyGlo, 24 h; inhibition, % at 12.6 µM;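 active = mean replicate inhibition at least 60% with every replicate also reaching 60%; inconclusive = only one of the two criteria is met; inactive = mean below 60% and not all replicates reaching 60%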;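 note: luciferase light reporting Pax8 driven TPO promoter activity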
PGC1a acetyl inh – inhibitors of PGC1a acetylation signal, primary screen, cell-based, U2OS, AlphaScreen, inhibitor mode | AlphaScreen anti-acetyl-lysine; with virally co-expressed GCN5 acetyltransferase | inhibition, % at 15.6 µM | 350,000 compounds, 0.17% hits | AID 651687, 2012;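 active = every replicate shows inhibition of at least 40%; inconclusive = mean inhibition at least 40% but some replicate below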
Env fusion inh – inhibitors of HIV-1 Env-driven cell-cell fusion, primary screen, HeLa-JRFL effector, CEM21 target cells, luciferase; inhibition, % at 12.3 µM; AID 651610, 2012; 360,000 compounds, 1.1% hits;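 active = mean replicate inhibition score of at least 50 and every replicate individually at or above 50; inconclusive = only one of the two criteria met; inactive = mean below 50 and not all replicates reaching 50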
INS-1E GSIS act – GLuc luminescence reporter in INS-1E cells, primary screen for activators of glucose-dependent secretion of insulin. INS-1E GLuc reporter insulin secretion, 2-3 h. activation, % at 16.6 µM. 370,000 compounds, 0.61% hits. AID 743287, 2014;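 active = lowest replicate activation of at least 40%, so every replicate reaches that level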
F508del corr – F508del CFTR correction, initial screen, CFBE line, single point | CFBE cells, YFP halide quenching; stimulated with forskolin plus potentiator P3; % fluorescence drop versus neutral controls | activity (quench increase), % at 7.58 µM | 350,000 compounds, 0.36% hits | AID 720511, 2013;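 active = mean added fluorescence quench of at least 8% versus neutral control, with both replicates also reaching 8%; inconclusive = only one of the mean or replicate conditions met; inactive = mean below 8% and not both replicates reaching 8%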;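 note: cells transiently co-express mutant CFTR-F508del with the halide-sensitive YFP; corrector assay measuring rescue of mutant channel to the surface after 24 h compound exposure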
DNA binder FP – DNA binders by acridine orange displacement, dose response, counter-screen for EWS/Fli inhibitor project, biochemical, fluorescence polarization, cherry-pick. shares compounds with EWS-Fli block. salmon sperm DNA acridine orange fluorescence polarization. AC35, µM (top dose mostly 68 µM). 640 compounds, 2% hits;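 active = fitted curve reaches a 35% signal fall AC35 below twice the sample's top valid tested dose, actives reach about 48 µM in these data; inactive = the rest, including activity in the rising direction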;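 note: lower polarization ratio signals compound binding to DNA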
A number is an active result; - = inactive; ? = inconclusive; . = no result shown.

SMILES | EWS-Fli block | PAX8 reporter | PGC1a acetyl inh | Env fusion inh | INS-1E GSIS act | F508del corr | DNA binder FP
Cc1cc(C(=O)Nc2cccc3c2O[C@H](CN(C)S(=O)(=O)c2ccc(F)cc2)[C@H](C)CN([C@@H](C)CO)C3=O)n(C)n1 | - | . | - | - | - | - | .
O=C(C[C@@H]1CC[C@@H]2[C@H](COC[C@@H](O)CN2CCC(F)(F)F)O1)N1CCC(Cc2ccccc2)CC1 | - | - | - | - | - | - | .
C[C@@H]1CN([C@@H](C)CO)C(=O)Cc2cc(NC(=O)Cn3cnnn3)ccc2O[C@@H]1CN(C)Cc1ccc(Oc2ccccc2)cc1 | 70.4 | - | - | - | - | - | -
COc1ccccc1CNC(=O)C[C@@H]1CC[C@H]2[C@@H](COC[C@H](O)CN2C(=O)Nc2ccc(C(F)(F)F)cc2)O1 | 69.9 | - | - | . | - | - | -
C[C@@H]1CN([C@@H](C)CO)C(=O)Cc2cc(NS(C)(=O)=O)ccc2O[C@H]1CN(C)S(=O)(=O)c1ccc(Cl)cc1 | - | - | - | - | - | - | .
Cc1noc(C)c1NC(=O)Nc1ccc2c(c1)CC(=O)N([C@H](C)CO)C[C@@H](C)[C@@H](CN(C)Cc1ccc(Cl)c(Cl)c1)O2 | 61.2 | - | - | . | - | - | -
CO[C@H]1CN(C)C(=O)c2cc(NC(=O)c3ccc(F)cc3)ccc2OC[C@@H](C)N(C(C)=O)C[C@H]1C | - | . | - | . | - | - | .
O=C(Nc1cccc(F)c1)N1C[C@@H]2N[C@H](C1)C2c1ccc(-c2ccncc2)cc1 (stereo partly specified) | - | - | - | . | - | - | .
C=C(C(=O)c1ccccc1)C(C)C(=C)C(=O)c1ccccc1 | 73 | 98 | . | - | . | . | -
C[C@@H]1CN([C@@H](C)CO)C(=O)c2cc(NS(=O)(=O)c3ccc(Cl)cc3)ccc2O[C@@H]1CN(C)Cc1ccc(C(=O)Nc2ccccc2N)cc1 | 53 | . | - | . | - | - | -
C[C@@H]1CN([C@H](C)CO)C(=O)c2cc(NC(=O)CCCN(C)C)ccc2O[C@@H]1CN(C)Cc1ccc(C(F)(F)F)cc1 | - | - | - | - | - | - | .
CCCCOc1ccc(NC(=O)C(=O)NCCCn2ccnc2)cc1 | 78.2 | 84.6 | . | - | - | . | -
CC1(CCc2ccccc2)NC(=O)N(CC(=O)N2CC(=O)Nc3ccccc32)C1=O (stereo unspecified) | 62.0 | - | - | - | - | - | -
C[C@@H]1CCCCO[C@@H](CN(C)C(=O)Cc2ccccc2)[C@@H](C)CN([C@@H](C)CO)C(=O)c2cc(NS(=O)(=O)c3ccc(F)cc3)ccc2O1 | 64 | - | - | - | - | - | -
Cc1ccc(C(C)C)c(OCc2ccc(C(=O)N/N=C/c3ccc(O)cc3O)cc2)c1 | 63 | ? | . | - | . | . | -
Cc1ccc(S(=O)(=O)Nc2ccc3c(c2)C(=O)N([C@H](C)CO)C[C@@H](C)[C@@H](CN(C)Cc2ccc(C(=O)Nc4ccccc4N)cc2)O3)cc1 | 51 | - | - | - | - | - | -
C[C@H]1CN([C@@H](C)CO)C(=O)c2cc(NS(=O)(=O)c3ccc(Cl)cc3)ccc2O[C@H]1CN(C)Cc1ccc(Cl)c(Cl)c1 | 60.6 | 80.6 | - | - | - | - | -
N#CC(C#N)=C1C=CC=CN1/C(=C\c1ccco1)C(=O)c1ccc(Cl)cc1 | 86 | . | . | - | - | - | -
O=C(O)c1ccc2cc(-c3ccccc3)[nH]c2c1 | 64 | - | - | - | . | - | -
C=CCOc1ccccc1C(=O)/C=C1/C(=O)Nc2ccccc21 | 58 | - | - | - | - | - | -
C[C@@H]1CCCCO[C@H](CN(C)C(=O)Cc2ccccc2)[C@H](C)CN([C@H](C)CO)C(=O)c2cc(NS(C)(=O)=O)ccc2O1 | - | - | - | ? | - | - | .
Cc1cc(NC(=O)/C=C/c2ccc(Br)cc2)no1 | . | - | . | - | - | . | .
C[C@H]1CN([C@@H](C)CO)C(=O)Cc2cc(NC(=O)c3ccncc3)ccc2O[C@H]1CN(C)Cc1ccc(C(=O)Nc2ccccc2N)cc1 | - | - | - | - | - | - | .
C/C(=N\NC(=O)c1n[nH]c2c1CCC2)c1cccs1 | 82.0 | 102.1 | - | ? | . | - | -
C[C@@H]1CCCCO[C@H](CN(C)Cc2ccc(C(=O)Nc3ccccc3N)cc2)[C@@H](C)CN([C@H](C)CO)C(=O)c2cc(NS(=O)(=O)c3ccc(Cl)cc3)ccc2O1 | 61 | - | - | - | - | - | -
SMILES | EWS-Fli block | PAX8 reporter | PGC1a acetyl inh | Env fusion inh | INS-1E GSIS act | F508del corr | DNA binder FP
COC(=O)[C@H](Cc1ccc(O)cc1)NC(=O)Cn1cnc(C(=O)Nc2ccc(C)c(C)c2)n1 | - | - | - | . | - | - | .
Nc1ccc(-c2cc3ccccc3oc2=O)cc1 | 79.1 | - | - | - | - | - | -
C[C@H](NC(=O)C[C@H]1CC[C@@H](NC(=O)C2CCC2)[C@H](CO)O1)c1ccccc1 | - | - | - | - | - | - | .
CCC1=Nc2cc(C(=O)NCCN3CCOCC3)ccc2Sc2ccccc21 | . | - | - | - | - | - | .
C[C@@H]1CCCCO[C@H](CN(C)S(=O)(=O)c2ccccc2)[C@@H](C)CN([C@H](C)CO)C(=O)c2cc(NC(=O)Nc3ccc(C(F)(F)F)cc3)ccc2O1 | - | - | - | - | - | - | .
O=C(O)c1ccc(-c2ccccc2)[nH]1 | . | - | - | - | - | . | .
COc1cc(/C=N/NS(=O)(=O)c2ccc3ccccc3c2)ccc1OCc1ccc(C(=O)O)cc1 | 68.8 | 84.2 | - | - | - | - | -
C[C@@H]1CN([C@H](C)CO)C(=O)c2cc(NS(=O)(=O)c3ccc(Cl)cc3)ccc2O[C@@H]1CN(C)Cc1ccc(Cl)c(Cl)c1 | 53.2 | - | - | ? | - | - | -
C[C@@H]1CN([C@H](C)CO)C(=O)Cc2cc(NS(=O)(=O)c3ccc(F)cc3)ccc2O[C@@H]1CN(C)S(=O)(=O)c1cccs1 | - | - | - | - | - | - | .
O=c1ccc2[n+]([O-])c3ccc(O)cc3oc-2c1 | 57.0 | 80.6 | . | - | - | 22.7 | 14.3µM
CN1CC(COCc2ccccc2)Oc2ccccc2S1(=O)=O (stereo unspecified) | - | - | - | - | - | - | .
O=C(Cc1n[nH]c(=O)c2ccccc12)OCC(=O)c1ccc(F)cc1 | - | - | - | - | - | - | .
COc1cc(C(=O)N2CCC(N3CCN(C)CC3)CC2)ccc1Nc1ncc2c(n1)N(C)c1ccccc1C(=O)N2C | 59.3 | - | . | - | - | - | -
CC(C)(C)c1ccc(/C=N/Nc2ccc(C(=O)O)cc2)cc1 | 67.4 | - | - | - | - | . | -
C[C@@H]1CCCCO[C@H](CN(C)S(=O)(=O)c2ccccc2)[C@H](C)CN([C@H](C)CO)C(=O)c2cc(NS(=O)(=O)c3ccc(Cl)cc3)ccc2O1 | - | - | - | - | - | - | .
